High-throughput results: PubChem BioAssay, National Center for Advancing Translational Sciences (NCATS)
A selection: hits, their analogues and other compounds. The true share with any hit is near 3.4%.
PNC inhibitor: blocks assembly of the perinucleolar compartment | PC3M PTB-GFP, PNC prevalence imaging, 16 h; hits give low values | activity change (PNC), negative = inhibition, % at 10 µM | 140,000 compounds, 3.1% hits | AID 2417;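 active = readout at or below -70, meaning at least 70% loss of cells showing the perinucleolar compartment, a nuclear body marking cancer cells; inconclusive = readout between -30 and a set limit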;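 note: plate controls were DMSO wells for no effect and camptothecin positive control wells for full effect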
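Compounds are pinned in duplicate onto adhered PC3M cells stably expressing GFP-tagged PTB and incubated 16 h at 37 C. Cells are then fixed, nuclei stained with Hoechst, and PNC-positive cells counted.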
IMPase Li inh: cell-permeable IMPase inhibitors with lithium potentiation | CHO-M1 cells, IP1 TR-FRET (IP-One), carbachol + lithium | Potency, µM (top dose mostly 59.4 µM), for the others: top-dose activity, negative = IMPase inhibition, hits mostly inhibitors | 210,000 compounds, 0.35% hits;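 note: IP1 builds up when IMPase is blocked and the TR-FRET signal falls; potency is the fitted concentration of half-maximal effect; plate controls were basal vehicle for no effect and high inhibitor control for full effect; nearly all actives have a fitted effect of over 50% in size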
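IP1 accumulation measured by competitive TR-FRET in lysed CHO-M1 cells after 30 min compound exposure at 37C, with a small lithium addition to potentiate weak responses. Hill-equation AC50 from ratio and donor-channel data.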
NPSR antag: blocks cAMP signaling of the human neuropeptide S receptor. Q6W5P4. CHO-NPSR cells, cAMP TR-FRET, antagonist mode. Potency, µM (top dose mostly 38.3 µM), for the others: top-dose activity change, negative = inhibition, actives largely listed as inhibitors. 220,000 compounds, 1% hits; note: potency is the fitted concentration of half-maximal effect; % is set by controls: 0 for no effect and ±100 for the full control effect; nearly all actives have a fitted effect of over 50% in size
Target sequence (Q6W5P4 whole entry, looked up): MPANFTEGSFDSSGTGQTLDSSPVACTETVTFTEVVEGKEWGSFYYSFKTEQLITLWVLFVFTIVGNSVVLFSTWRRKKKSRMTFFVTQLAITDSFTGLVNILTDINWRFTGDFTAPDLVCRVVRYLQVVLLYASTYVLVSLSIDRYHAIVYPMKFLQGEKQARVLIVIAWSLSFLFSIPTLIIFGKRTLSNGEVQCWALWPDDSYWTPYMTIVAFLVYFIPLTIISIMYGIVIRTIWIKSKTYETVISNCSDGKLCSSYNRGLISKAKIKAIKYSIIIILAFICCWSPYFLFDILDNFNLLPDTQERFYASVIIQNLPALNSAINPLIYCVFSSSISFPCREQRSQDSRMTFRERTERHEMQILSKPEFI
IMPase inh: membrane-permeable compound that blocks inositol monophosphatase. P97697. CHO-M1 cells, IP1 accumulation, HTRF TR-FRET ratio. inhibition (IP1 accumulation), % at 46.1 µM. 120,000 tested, under 10 active. AID 901; active = well fitted curve in the direction sought with a large enough effect in the signal ratio, not every such curve was filed as active; inconclusive = small, poorly fitted or top-dose-only effect, or a change in a side signal; inactive = no such curve, though single readings can be large or run the other way; the % refers to the signal ratio;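 note: cells stimulated with carbachol in lithium chloride buffer; plate controls were DMSO basal wells for no effect and reference inhibitor wells for full effect; higher means more IMPase inhibition seen as more IP1 and lower FRET ratio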
Target sequence (P97697 whole entry, looked up): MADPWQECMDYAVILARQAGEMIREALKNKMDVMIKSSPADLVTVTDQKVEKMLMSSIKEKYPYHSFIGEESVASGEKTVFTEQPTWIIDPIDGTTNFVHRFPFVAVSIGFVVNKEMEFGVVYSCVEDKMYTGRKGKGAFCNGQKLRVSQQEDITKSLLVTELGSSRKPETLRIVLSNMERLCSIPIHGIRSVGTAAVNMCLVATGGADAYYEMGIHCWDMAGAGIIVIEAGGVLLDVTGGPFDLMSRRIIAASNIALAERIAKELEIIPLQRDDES
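CHO-M1 cells (CHO stably expressing M1 receptor), compound up to 46 uM final, stimulated with carbachol (50 uM as added) in buffer with 50mM LiCl, pH 7.4, 30 min at 37C. Cytosolic IP1 read by TR-FRET; AC50 from Hill fits.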
HTT cytoprotect: Huntington cell model cytoprotection by ATP luminescence; 230,000 compounds, 0.14% hits; PC12 HTT-Q103 induced, cytoprotection, ATP luminescence, 40 h; Potency, µM (titrated, usually from 56.4 µM), for inactives: cytoprotection (ATP increase), hits mostly activators; note: potency is the fitted concentration of half-maximal effect; % of control where 0% means no effect; nearly all actives have a fitted effect of over 45% in size
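Quantitative HTS on tebufenozide-induced (100 nM) PC12 cells expressing HTTQ103 exon 1–GFP; compounds tested as a concentration series; survival measured via cellular ATP.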
HttQ103 aggreg: inhibitors of mutant huntingtin aggregate formation in PC12 cells; 220,000 compounds, 1.1% hits; Potency, µM (doses to about 46.1 µM), inactives show top-dose activity change, negative = inhibition, most hits filed as inhibitors; PC12 HttQ103-GFP aggregates, Acumen cytometry, 40 h; note: potency is the fitted concentration of half-maximal effect; % is set by controls: 0 for no effect and ±100 for the full control effect; nearly all actives have a fitted effect of over 60% in size
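Inducible Q103 Huntingtin exon 1–GFP PC12 line, 1500 cells/well in phenol red free DMEM with 5% equine and 5% calf serum. Tebufenozide 100 nM induced expression; compounds titrated; aggregates quantified by cytometry.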
* marks the source's active call; other numbers are inactive results; ? = inconclusive; · = no result shown; [ ] = dose if it differs, or a comment. Unless noted, calls come from the whole dose curve; as a rule, active = well fitted curve in the direction sought with a large enough effect; inconclusive = small, poorly fitted or top-dose-only effect, or another doubt; inactive = no such curve, though single readings can be large; an effect the other way counts as inactive or inconclusive.

SMILES | PNC inhibitor | IMPase Li inh | NPSR antag | IMPase inh | HTT cytoprotect | HttQ103 aggreg
O=C(O)c1ccccc1C(=O)Nc1ccc(Br)c(C(F)(F)F)c1 | · | · | -16.1% | · | 4.4%[10 µM] | 8.0%[9.22 µM]
CCOC(=O)C1CSc2[nH]c(=O)sc2C1c1ccccc1 (stereo not drawn) | 5.0 | 0.8%[38.3 µM] | -13.3%[46.1 µM] | 0.9 | -19.3% | 17.6%
c1ccc(OCc2nc3c4c(ncn3n2)-c2ccccc2CC42CCCC2)cc1 | -125.2* | 12.5% | -22.4% | · | -25.3%[10 µM] | -29.6%
CN1/C(=C\C(=O)c2cncc(Br)c2)C(C)(C)c2ccccc21 | -84.3* | 11.7% | -6.3% | · | 6.8%[10 µM] | 15.8µM*
CC(C)(C)C(=O)Nc1ccccc1C(=O)Nc1ccccn1 | -100.0* | 3.0% | 13.1%[46.1 µM] | -5.6 | -6.9%[10 µM] | 5.2%
CCOC(=O)N1CCC(NC(=O)CCC(=O)N2CC(C)Oc3ccccc32)CC1 (stereo not drawn) | ? | -3.9%[38.3 µM] | -3.9%[46.1 µM] | 7.3 | 0.7% | 11.2%
CCOC(=O)C1CCCCN1Cc1ccc(OC)c(OC)c1 (stereo not drawn) | · | · | 14.9% | · | 5.8%[10 µM] | -20.5%[9.22 µM]
CCCC1(C(=O)OCC)NC(c2ccco2)C2C(=O)N(C)C(=O)C21 (stereo not drawn) | · | -3.6% | -0.8% | · | -13.9% | 10.8%
O=C1CCCC(=NCc2ccco2)C1 | ? | -3.7%[38.3 µM] | -12.2%[46.1 µM] | -9.7 | 9.0%[10 µM] | -8.0%
CCOC(=O)c1c(NC(=O)CSc2nc3cc(Cl)ccc3c(=O)n2Cc2ccco2)sc(C(=O)N(C)C)c1C | -17.6 | · | ? | -12.5 | -30.5%[10 µM] | 7.08µM*
O=C1C2C3C=CC(C3)C2C(=O)N1/N=C/c1cc(Br)cc([N+](=O)[O-])c1O (stereo not drawn) | ? | -3.9%[38.3 µM] | -6.7%[46.1 µM] | -0.7 | -3.8%[10 µM] | 12.6µM*
Cc1ccc(NC(=O)/C=C/c2ccco2)nc1 | -100.0* | 2.6% | ? | 3.7 | -69.7%[10 µM] | -21.8%
Cc1ccc(NC(=S)NNC(=O)C2CC2c2ccc(C)cc2)cc1 (stereo not drawn) | -100.0* | 0.2% | -13.4%[46.1 µM] | 1.7 | 31.0%[10 µM] | 14.9%[9.22 µM]
N#Cc1cc(NC(=O)c2ccc(F)cc2)c(=O)n2c1[nH]c1ccccc12 | · | 5.4% | -14.3% | · | -161.8% | 14.1µM*
CCOc1cc(NC(=S)NCC2CCCO2)c(OCC)cc1NC(=O)CC(C)C (stereo not drawn) | · | 1.4% | 25.4% | · | 16.1%[10 µM] | -6.1%[9.22 µM]
O=C(N[C@H]1CCCc2ccccc21)O[C@@H]1C(=O)c2cc(Br)ccc2O[C@H]1c1ccc2c(c1)OCO2 | · | 25.0% | · | · | -46.5% | ·
Cc1ccc(C)c(NC(=O)CN(C)C(=O)c2nn(C)c(=O)c3ccccc23)c1 | · | -0.2% | 4.1% | · | -27.9% | -5.4%
O=C(Cc1ncc(C(F)(F)F)cc1Cl)NCc1ccco1 | · | 2.6% | -1.6% | · | -2.8%[10 µM] | 4.1%
O=[N+]([O-])c1ccc(/C=N/Nc2nc(N3CCCCCC3)nc(N3CCCCCC3)n2)o1 | -10.5 | 13.4% | 6.31µM* | -2.6 | -14.6%[10 µM] | 7.08µM*
COc1ccc(CNC(=O)c2ccc[nH]2)cc1Cl | · | -1.4% | 6.6% | · | -33.5% | 10.0%[9.22 µM]
O=Cc1sc(N2CCOCC2)nc1-c1ccccc1 | · | 14.1µM* | -31.3% | · | -14.2% | -5.4%
CN(C)c1ncc2nc(-c3cccc(C#N)c3)c(=O)n(C[C@H]3CCCO3)c2n1 | · | -3.9% | · | · | -43.4% | ·
CCOC(=O)Cn1c(=N)n(CCOc2cccc(C)c2)c2ccccc21 | -97.1* | 2.4% | 0.0%[46.1 µM] | 2.4 | 42.5%[10 µM] | -23.0%
C=CCOc1ccc(/C(O)=C2\C(=O)C(=O)N(CCOC)C2c2cccnc2)cc1 (stereo not drawn) | 25.7 | 10µM* | 19.6%[46.1 µM] | -18.7 | 13.4%[0.074 µM] | -4.3%
CCOCCCn1c(=N)c(C(=O)NCC2CCCO2)cc2c(=O)n3cc(C)ccc3nc21 (stereo not drawn) | · | · | · | -3.3 | · | ·
SMILES | PNC inhibitor | IMPase Li inh | NPSR antag | IMPase inh | HTT cytoprotect | HttQ103 aggreg
CC(=O)Nc1ccc(Oc2cnc3ccccc3n2)cc1 | ? | -0.6%[38.3 µM] | -14.2%[46.1 µM] | 2.2 | 23.0% | 11.2µM*
CCC(C)NS(=O)(=O)c1ccc(S(=O)(=O)Nc2cc3c(cc2C(C)=O)OCO3)cc1 (stereo not drawn) | 23.0 | 0.1%[38.3 µM] | -23.5%[46.1 µM] | 6.9 | ? | 12.6µM*
Cn1c(/C(C#N)=C/c2ccccc2Br)nc2ccccc21 | · | · | · | 3.4 | · | ·
Cc1cc(Cl)ccc1Oc1ncnc2oc(-c3ccccc3)cc12 | -94.2* | -2.4%[38.3 µM] | -1.9%[46.1 µM] | -3.7 | -14.1% | -12.6%
O=C(CC12CC3CC(CC(C3)C1)C2)NCc1ccncc1 | -84.5* | 13.8%[38.3 µM] | 0.7%[46.1 µM] | -5.6 | -4.2% | -3.8%
COc1cccc(NC(=O)CSc2nnc(-c3ccoc3C)n2-c2ccccc2)c1 | -86.9* | 6.1%[38.3 µM] | -20.2%[46.1 µM] | 10.1 | -50.1% | 4.9%
O=C(NC(c1ccccc1)c1cc(Cl)c2cccnc2c1O)c1cccnc1 (stereo not drawn) | -7.1 | -7.5% | -17.7% | · | -87.8%[10 µM] | 3.98µM*
CC1=C(c2ccc(NN=C(C#N)C#N)cc2)NNC(=O)C1 | · | · | · | · | -52.1% | 12.6µM*
CC(=O)Nc1nnc(-c2ccc3c(c2)CCCC3)o1 | 34.7 | -13.6%[38.3 µM] | -12.0%[46.1 µM] | 1.7 | -44.7% | -14.4%
